# 15-hLO inh: blocks human 15-lipoxygenase activity. P16050. hit rate 1.4% among 74,000. purified 15hLO-1, xylenol orange hydroperoxide absorbance. Potency, µM (titrated, usually from 57.1 µM), for the others: at the highest dose activity change, negative = inhibition, hits mostly inhibitors; note: potency is the fitted concentration of half-maximal effect; % is set by controls: 0 for no effect and ±100 for the full control effect; nearly all actives have a fitted effect of over 55% in size
#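 Purified human 15hLO-1 (40 nM) in 25 mM Hepes pH 7.5, 0.01% Triton X-100, preincubated 15 min RT with compound, then 50 uM arachidonic acid for 6 min. Hydroperoxide read by ferrous/xylenol orange, 30 min; 573/405 nm absorbance ratio gave progress.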
# TsaE inh: displaces an ADP probe from E. coli YjeE (TsaE); purified YjeE enzyme, qHTS inhibition assay; hit rate 0.05% among 71,000; AID 605; Potency, µM
#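 Fluorescence polarization of a BODIPY Texas Red–ADP probe (2 uM) bound to purified YjeE (10 uM) was read after 15 min room-temperature incubation with compounds. Loss of polarization marks inhibitors; ADP serves as titrated control.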
# BRCT inh red: disrupts BRCA1 BRCT binding to phosphoprotein, red fluorophore readout | P38398 | BRCT-phosphopeptide binding, red fluorescence polarization | Potency, µM (highest dose often 76.9 µM), for the others: at the top dose activity change, negative = inhibition, hits mostly inhibitors | hit rate 0.03% among 75,000; note: % is set by controls: 0 for no effect and ±100 for the full control effect
#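 Fluorescence polarization: 100 nM His-tagged BRCA1 BRCT with 100 nM TAMRA-labelled phospho-BACH1 decapeptide, phosphate buffer pH 7.3 with 150 mM NaCl, DTT, 0.01% Tween 20; 12 min RT. Binding inhibition seen as FP decrease.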
# BRCT inh green: blocks human BRCA1 BRCT binding to phosphopeptide, green readout; P38398; BRCA1 BRCT-phosphopeptide binding, green fluorescence polarization; Potency, µM (highest dose often 76.9 µM), without a hit: at the highest dose activity change, negative = inhibition, most hits filed as inhibitors; hit rate 0.05% among 75,000;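 note: potency is the fitted concentration of half-maximal effect; plate controls were peptide without protein for full effect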
#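 Compounds were incubated for 12 min at room temperature with a complex of 100 nM fluorescein-tagged pBACH1 decapeptide and 250 nM His-tagged BRCT protein. Buffer was phosphate pH 7.3 with EDTA, DTT and Tween 20. Disruption of binding lowers the polarization signal.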
# DNA Pol III inh: DNA polymerase III holoenzyme inhibition; reconstituted DNA polymerase III holoenzyme replication, biochemical; Potency, µM (titrated, usually from 57.1 µM), for the others: at the highest dose activity change, negative = inhibition; hit rate 0.25% among 71,000; AID 603; note: potency is the fitted concentration of half-maximal effect; % is set by controls: 0 for no effect and ±100 for the full control effect
#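 Reconstituted *E. coli* holoenzyme (0.35 nM Pol III, 1 nM beta, 154 nM SSB, 2 nM primase) was preincubated with compound for 15 min at RT. Synthesis on 1.4 nM ssM13Gori ran 35 min, then was stopped with PicoGreen/EDTA and read as dsDNA fluorescence.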
# Tau fil binding: tau filament binding | P10636 | recombinant tau filaments, thioflavin S fluorescence, 15 h; filaments grown with octadecylsulfate alongside compound | Potency, µM (doses to about 57.1 µM), for the others: at the highest dose activity change, negative = inhibition | hit rate 2% among 71,000 | AID 596;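 note: potency is the fitted concentration of half-maximal effect; % is set by controls: 0 for no effect and ±100 for the full control effect; actives lower thioflavin S fluorescence by blocking filaments or displacing dye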
# Target sequence (P10636 whole entry, looked up): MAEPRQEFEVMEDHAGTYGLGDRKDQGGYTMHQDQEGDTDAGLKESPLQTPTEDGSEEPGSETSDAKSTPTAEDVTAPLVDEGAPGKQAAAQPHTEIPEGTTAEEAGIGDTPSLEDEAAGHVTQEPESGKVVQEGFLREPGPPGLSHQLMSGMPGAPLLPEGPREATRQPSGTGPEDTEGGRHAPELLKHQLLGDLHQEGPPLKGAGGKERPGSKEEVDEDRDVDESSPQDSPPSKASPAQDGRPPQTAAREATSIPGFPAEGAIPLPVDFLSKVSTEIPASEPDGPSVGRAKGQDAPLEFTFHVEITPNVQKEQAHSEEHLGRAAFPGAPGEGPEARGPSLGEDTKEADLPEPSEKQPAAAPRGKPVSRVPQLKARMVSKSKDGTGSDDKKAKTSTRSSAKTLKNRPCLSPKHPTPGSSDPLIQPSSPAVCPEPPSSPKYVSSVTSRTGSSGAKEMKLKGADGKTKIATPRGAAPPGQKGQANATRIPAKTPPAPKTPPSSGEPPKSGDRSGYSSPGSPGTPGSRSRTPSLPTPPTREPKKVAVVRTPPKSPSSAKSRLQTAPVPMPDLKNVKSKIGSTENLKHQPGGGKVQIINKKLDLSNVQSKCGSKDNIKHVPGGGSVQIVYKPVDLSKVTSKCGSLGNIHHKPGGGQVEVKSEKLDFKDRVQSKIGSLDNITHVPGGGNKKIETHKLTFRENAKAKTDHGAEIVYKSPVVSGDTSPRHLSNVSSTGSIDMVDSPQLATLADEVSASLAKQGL
#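 His-tagged recombinant human tau (exons 2, 3, 10; 1 uM final) fibrillized with 30 uM sodium octadecylsulfate, 15 h at 37 C, in pH 7.4 HEPES buffer with 10 uM thioflavine S and 5 mM DTT. Reduced ThS fluorescence (450/510 nm) marks activity.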
# * hit, by the source's call; i = inactive; ? = inconclusive; . = no result given; [ ] = remark or other dose. In the library only some 3.3% were active in any assay of this set; here they are far more common. Calls come from the whole dose curve; as a rule, active = well fitted curve in the direction sought with a large enough effect; inconclusive = small, poorly fitted or top-dose-only effect, or another doubt; inactive = no such curve, though single readings can be large; an effect the other way counts as inactive or inconclusive.
SMILES,15-hLO inh,TsaE inh,BRCT inh red,BRCT inh green,DNA Pol III inh,Tau fil binding
O=C(NCC1CCCO1)c1cc(-c2ccco2)nc2ccccc12 (stereo unspecified),-26%,i,0%,-3%,32µM*,-3%
O=c1cc(-c2ccccc2)c2ccc(O)c(CN3CCCCC3)c2o1,-5%,i,-1%,1%,-3%,2%
CCOC(=O)c1c(O)[nH]c(=O)c(CC)c1C,-1%[11.4 µM],i,0%[15.4 µM],-5%[15.4 µM],-6%[11.4 µM],2%[11.4 µM]
CCOC(=O)CN1CC23C=CC(O2)C(C(=O)Nc2cc(OC)ccc2OC)C3C1=O (stereo unspecified),3%,i,-1%,-1%,4%,13µM*
O=C(Nc1ccc(Nc2ccccc2)cc1)c1ccc(Br)o1,-27%,i,-1%,-2%,-5%,16µM*
Cc1ccc(Nc2nc(C)c(CCC(C)C)c(=O)[nH]2)cc1,7%,i,-1%,-1%,-3%,16%
COc1ccc(-c2nc3cnc(N4CCOCC4)nc3n(-c3ccc(OC)cc3)c2=O)cc1,16µM*,?,1%,1%,-2%,i
Cc1nc(N)sc1-c1csc(Nc2ccc(Cl)cn2)n1,-15%,i,-1%,1%,1%,16µM*
Fc1ccc(CNc2nc(-c3ccco3)cc(C(F)(F)F)n2)cc1,25µM*,i,-2%,17%,-6%,?
COC(=O)[C@@]1(Cc2ccccc2)[C@H]2c3cc(C(=O)N4CCCC4)n(CC4CC4)c3C[C@H]2CN1C(=O)c1ccccc1,.,i,-1%,0%,-10%,6%
CCC(C)n1cnc2c(c1=O)c1nc3ccccc3nc1n2Cc1ccc2c(c1)OCO2 (stereo unspecified),-17%,i,0%,0%,-2%,3.2µM*
Cc1n[nH]c(C)c1N1C(=O)c2cccc3cc(Br)cc(c23)C1=O,?,i,-4%,-7%,-8%,16µM*
COc1ccccc1N1CCN(CCCCN2C(=O)CCC2=O)CC1,-28%[25.6 µM],i,-1%,-3%,-7%,?
O=C1c2ccccc2-c2ccc(NC(=O)[C@H]3CCCC[C@@H]3C(=O)O)cc21,3%[11.4 µM],i,-2%[15.4 µM],-1%[15.4 µM],-7%[11.4 µM],-14%[11.4 µM]
CCOC(=O)c1ccc(CC(=O)c2oc3cc(O)ccc3c2C)o1,20µM*,i,1%,2%,2%,8%
O=C(CSc1ccc(Cl)cc1)c1ccco1,16µM*,i,-5%,-5%,?,?
COc1ccc(-c2coc3cc(O)ccc3c2=O)c(O)c1O,13µM*,.,-5%,-2%[3.08 µM],.,.
CC(C)c1ccc2oc(-c3cc(N)ccc3O)nc2c1,?,i,1%,-1%,-4%[11.4 µM],3.2µM*
CCOc1ccc(Nc2cc(C)nc(N3CCOCC3)n2)cc1,-20%,i,-1%,-9%,5%,-10%
CN(C)S(=O)(=O)c1cccc(-c2nnc(SCc3cc(Cl)cc4c3OCOC4)n2N)c1,13µM*,i,-2%,1%,-6%,-1%
Cn1c([N+](=O)[O-])cnc1CN1CCN(CCO)CC1,5%[11.4 µM],i,0%[15.4 µM],2%[15.4 µM],-9%[11.4 µM],-8%[11.4 µM]
CCc1ccc(C(=O)CSC2=C(C#N)C(c3ccco3)C(C(C)=O)=C(C)N2)cc1 (stereo unspecified),10µM*,i,1%,6%,-6%,161%
CC(C)CN(CC#N)CC(C)C,-3%[11.4 µM],i,0%[15.4 µM],-1%[15.4 µM],-2%[11.4 µM],7%[11.4 µM]
O=c1c(-c2ccccc2)nc2cnc(N3CCNCC3)nc2n1Cc1cccs1,-3%,i,-1%,-2%,-7%,5µM*
Cn1c(=O)c2ncn(CC(=O)Nc3ccc4c5c(cccc35)CC4)c2n(C)c1=O,-8%,i,-1%,6%,-5%,13µM*
SMILES,15-hLO inh,TsaE inh,BRCT inh red,BRCT inh green,DNA Pol III inh,Tau fil binding
O=c1cnc2cnc(Oc3cccc(Cl)c3)nc2n1Cc1ccc(F)cc1,-23%,i,0%,4%,2%,16µM*
COC(=O)[C@@]1(Cc2ccc(OC)cc2)[C@H]2c3cc(C(=O)N4CCCC4)n(Cc4nc5ccccc5[nH]4)c3C[C@H]2CN1C(=O)c1ccccc1,.,i,2%,7%,-4%,33%
CCCC12CN3CC(C)(CN(C1)C31C(=O)Nc3ccc(C)cc31)C2=O (stereo unspecified),13%,i,-4%,-1%,-1%,20µM*
O=C(OCc1nc2ccccc2s1)c1cccs1,-8%,i,0%,3%,-3%,-4%
CO[C@@H]1COC(=O)[C@@H](C)NC(=O)C/C=C\[C@@H](C)[C@H](NS(=O)(=O)c2ccc(C)cc2)COC(=O)[C@H](C)NC(=O)C/C=C\[C@H]1C,20%[11.4 µM],.,1%[15.4 µM],0%[15.4 µM],.,.
O=C(O)/C=C/c1ccc(O)c(O)c1,-5%,.,-2%,2%,.,.
CC(C)CC(C(=O)Nc1oc(-c2ccco2)c(-c2ccco2)c1C#N)N1C(=O)c2ccccc2C1=O (stereo unspecified),25µM*,i,-10%,-1%,1%,?
C/C(=N/Nc1ccc2ccccc2n1)c1ccccc1O,13%[11.4 µM],i,0%[15.4 µM],-2%[15.4 µM],9%[11.4 µM],-6%[11.4 µM]
Cc1ccc(-c2nnc3ccc(SC(C)C(=O)O)nn23)cc1 (stereo unspecified),10µM*,i,-4%,-1%,-2%,-17%
Cc1ccc(-c2nc(=S)c3c(n2Cc2ccco2)CCCC3)cc1,-5%,.,-2%,-2%,.,.
Cc1ccc(C2C(C#N)=C(N)SC(N)=C2C#N)c(C)c1,?,i,2%,58%,6%,259%
CCOC(=O)C1=C(C)NC(=O)NC1c1ccc(OC(C)C(=O)O)c(OC)c1 (stereo unspecified),25µM*,i,-8%,0%,-8%,6%
O=C(Nc1ccc(Nc2ccc3c(c2)C(=O)c2ccccc2C3=O)c2c1C(=O)c1ccccc1C2=O)c1ccccc1,-16%[11.4 µM],i,-1%[15.4 µM],0%[15.4 µM],12%[11.4 µM],4µM*
CCn1c2ccccc2c2nnc(SCc3ccc(C(=O)OC)o3)nc21,-18%,i,0%,0%,0%,32µM*
C=CCn1c(SCC(=O)Nc2ccc(N(C)C)cc2)nnc1-c1cccc(C)c1,-17%,i,-1%,-2%,14%,25µM*
COc1ccc(OCC2CC3C(CCC(C)C3c3ccc(Br)cc3)C(=O)O2)cc1 (stereo unspecified),-11%[11.4 µM],.,2%[15.4 µM],0%[15.4 µM],.,.
CC(=O)OC[C@H]1O[C@@H](O/N=C(\C)CCC(=O)OC[C@@H]2O[C@H](C#Cc3ccccc3)C=C[C@@H]2Oc2ccc(C)cc2)[C@H](OC(C)=O)[C@@H](OC(C)=O)[C@H]1OC(C)=O,5%[11.4 µM],.,0%[15.4 µM],2%[15.4 µM],.,.
O=C(OCC#CCSc1nnc(-c2ccc(Br)cc2)o1)c1ccco1,3.2µM*,i,2%,1%,6%,23%
O=C(CSc1nc2ccccc2o1)c1cc2ccccc2oc1=O,22%,i,0%,3%,-8%,25µM*
CN1CCN(c2ncnc3ccc(-c4cccnc4)cc23)CC1,37%,i,0%,0%,-8%,-9%
COC(=O)C1=C(C)NC(C)=C(C(=O)OC)C1c1cc2cc(C)ccc2[nH]c1=O,-22%,i,-1%,-5%,-11%,6%
